High-throughput results from PubChem BioAssay.
Only some compounds are listed: those with a hit (about 8.5% of all), similar ones and a draw of the others.
NPSR antagonist – antagonists of human neuropeptide S receptor cAMP signaling; CHO-NPSR cells, cAMP TR-FRET, antagonist mode; Potency, µM (doses to about 38.3 µM), most hits filed as inhibitors; 220,000 compounds, 1% hits; AID 1461; further: nearly all actives have a fitted effect of over 50% in size
Sfp inh – inhibitors of Bacillus subtilis Sfp phosphopantetheinyl transferase. Q9F4F7. Biochemical Sfp PPTase activity, qHTS. Potency, µM, most hits filed as inhibitors. 310,000 compounds, 3.5% hits;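 further: the enzyme is Sfp with the accession as filed and its product quenches rhodamine fluorescence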
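After 15 min at room temperature with compound, 15 nM Sfp received 5 uM rhodamine-CoA plus 12.5 uM BHQ-2-ybbR (50 mM Hepes pH 7.6, 10 mM MgCl2). Rate came from the fluorescence difference over 30 min, ex 525/em 598 nm.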
FBPA coupling cs – counter-screen for Giardia aldolase inhibitors: coupling enzyme system | coupling enzyme system counterscreen, AmpLite Red fluorescence | activity change, negative = inhibition, % at 58.2 µM, hits read low | 290,000 compounds, 0.67% hits | AID 2472; in the data active means activity change below about -30%
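Counterscreen of the coupled detection system alone, without aldolase: glyceraldehyde-3-phosphate coupling enzymes plus AmpLite Red readout. Compounds at 57.5 uM final, 10 min RT preincubation, 20 min RT reaction, fluorescence 525/598 nm.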
GoLoco inh red – inhibitors of human Gai1-RGS12 GoLoco interaction (red fluorophore). Potency, µM (doses to about 61.6 µM), most hits filed as inhibitors. Gai1:RGS12 GoLoco peptide FP, rhodamine, 10 min. 230,000 compounds, 0.44% hits. P63096; active means well fitted inhibition curve with a large enough effect, not every such curve was filed as active; inactive means no such curve, though single readings can be large or run the other way; further: nearly all actives have a fitted effect of over 30% in size
ALDH1A1 inh – ALDH1A1 (human) enzyme inhibition | Purified ALDH1A1, NADH fluorescence, propionaldehyde substrate | Potency, µM (doses to about 75.3 µM), most hits filed as inhibitors | 220,000 compounds, 7.3% hits; active means well fitted inhibition curve with a large enough effect, not every such curve was filed as active; inconclusive means small, poorly fitted or top-dose-only effect, or another doubt; inactive means no such curve, though single readings can be large or run the other way
Target sequence (P00352 whole entry, looked up): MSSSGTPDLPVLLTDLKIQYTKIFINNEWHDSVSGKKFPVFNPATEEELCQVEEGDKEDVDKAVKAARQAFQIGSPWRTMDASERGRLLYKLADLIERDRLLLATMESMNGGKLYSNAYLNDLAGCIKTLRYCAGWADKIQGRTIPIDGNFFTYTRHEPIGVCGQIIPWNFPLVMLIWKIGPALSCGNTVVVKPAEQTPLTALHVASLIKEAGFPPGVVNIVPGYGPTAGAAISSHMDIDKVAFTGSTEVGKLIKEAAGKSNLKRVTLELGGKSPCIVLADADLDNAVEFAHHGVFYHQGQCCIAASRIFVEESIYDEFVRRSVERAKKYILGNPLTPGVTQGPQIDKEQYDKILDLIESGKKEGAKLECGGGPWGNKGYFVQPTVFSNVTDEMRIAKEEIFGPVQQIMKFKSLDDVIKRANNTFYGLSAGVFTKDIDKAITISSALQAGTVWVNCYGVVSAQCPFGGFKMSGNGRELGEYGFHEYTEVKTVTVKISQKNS
KDM4E inh – inhibitors of human JMJD2E histone demethylase; B2RXH2; JMJD2E catalytic domain, FDH-coupled NADH fluorescence (FDH is formaldehyde dehydrogenase); Potency, µM (highest dose often 57.1 µM), actives largely listed as inhibitors; 230,000 compounds, 1.6% hits; active means well fitted inhibition curve with a large enough effect, not every such curve was filed as active; inconclusive means small, poorly fitted or top-dose-only effect, or another doubt; inactive means no such curve, though single readings can be large or run the other way; further: nearly all actives have a fitted effect of over 50% in size
Hits are given with their value; n = inactive; u = inconclusive; x = not tested or not shown; ! = not active in a repeat; [ ] = remark or other dose. Unless noted, the call rests on the fitted dose curve; in most records, active means well fitted curve in the direction sought with a large enough effect; inconclusive means small, poorly fitted or top-dose-only effect, or another doubt; inactive means no such curve, though single readings can be large; an effect the other way counts as inactive or inconclusive.

SMILES	NPSR antagonist	Sfp inh	FBPA coupling cs	GoLoco inh red	ALDH1A1 inh	KDM4E inh
Cc1cccc(-c2ncc(CN3CCN(CCC(C)C)C(CCO)C3)cn2)c1 (stereo not drawn)	n	n	n	n	n	n
CCOC(=O)C1CCN(S(=O)(=O)c2ccc(OC)c(Cl)c2)CC1	n	n	n	n	n	n
CCOc1ccc(S(=O)(=O)NCCCl)cc1	n	n	n	n	n	n
COc1ccc(NC(=O)C(=O)N/N=C/c2cc(C)n(-c3cccc(Cl)c3Cl)c2C)c(OC)c1	n	n	n	n	31.6µM	u
COc1cccc(/C=N/n2c(-c3cc(C)[nH]n3)n[nH]c2=S)c1O	n	2.2µM	n	n	n	u
CC(C)N1C(=O)S/C(=C/c2cccnc2)C1=O	n	n	n	n	13µM	n
COc1ccc(N2CSC3=C(C#N)C(c4cccs4)CC(=O)N3C2)cc1 (stereo not drawn)	n[7.67 µM]	2.24µM	-48.7	n	2µM	n
NCCNC(=O)c1ccc(Cl)cn1	x	u	n	x	x	x
CCCC(=O)c1cc(O)c(O)cc1O	x	x	x	n	u	x
CC1(C)S[C@@H]2[C@H](NC(=O)[C@H](C(=O)O)c3ccsc3)C(=O)N2[C@H]1C(=O)O	n	n	n	25µM!	n	n
O=C(Cc1ccccc1)NCC(=O)OCC(=O)c1cccs1	n	n	n	n	n	n
CC(C)CC(=O)NS(=O)(=O)c1ccc(N)cc1	n	n	n	n	10µM	n
Cc1cccc(N2CCN(C(=O)c3ccc4nc(N5CCCCC5)sc4c3)CC2)c1C	n	n	n	n	x	n
O=c1c2ccccc2nc(N/N=C/c2c(O)ccc3ccccc23)n1O	n	40µM	n	n	u	11µM
Cc1cc(CN2CCCC(N3CCc4ccccc4C3)C2)cc(C)c1O (stereo not drawn)	x	n	n	x	x	x
CC1(C)S[C@@H]2[C@H](NC(=O)C(N)c3ccccc3)C(=O)N2[C@H]1C(=O)O (stereo partly drawn)	x	n	n	n	n	u
O=C(/C=C/c1cccc([N+](=O)[O-])c1)Nc1cccc(NC(=O)c2cccs2)c1	n	n	n	n	u	n
CCOCCCNC(=O)C(c1ccccc1)N(Cc1ccc2c(c1)OCO2)C(=O)c1ccccc1O (stereo not drawn)	n	n	n	n	10µM	n
c1coc(-c2nc3c([nH]2)CCc2nonc2-3)c1	n	n	n	n	2.8µM	u
O=C(N/N=C\c1cc([N+](=O)[O-])ccc1N1CCOCC1)c1ccccn1	n	45µM	n	n	n	n
CC1(C)Cc2nc3oc4c(=O)n(CC(=O)Nc5ccccc5)cnc4c3cc2CO1	n	n	n	n	u	n
O=S1(=O)CCOC[C@H](c2ccccc2)N1Cc1cccc(Cl)c1	x	n	n	x	x	x
Cn1c(Cc2csc(N)n2)nnc1SCC(=O)NC1CCCCC1	n	56.2µM	n	n	u	u
Cc1ccccc1NNC(N)=S	n	50µM	n	n	22µM	n
CCc1ccc(-c2nc(CS(=O)CC(=O)NCc3ccc4c(c3)OCO4)c(C)o2)cc1 (stereo not drawn)	x	n	x	x	x	x
SMILES	NPSR antagonist	Sfp inh	FBPA coupling cs	GoLoco inh red	ALDH1A1 inh	KDM4E inh
O=C(COC(=O)c1ccc(NC(=O)C2CC=CCC2C(=O)O)cc1)c1ccccc1 (stereo not drawn)	x	n	n	x	x	x
CN(C)c1ncnc2ccc(-c3cccc(C#N)c3)cc12	x	n	n	n	32µM	x
CCOc1ccc(S(=O)(=O)NNS(=O)(=O)c2ccc(C)cc2C)cc1	x	79µM	n	x	x	x
CCC(=O)N1CCc2cc(-c3csc(NC(=O)c4ccco4)n3)ccc21	x	n	n	x	x	x
CCCCCC[N+](C)(C)CCSSCC[N+](C)(C)CCCCCC	n	n	n	n	x	n
O=C(NCc1ccccc1)C(c1ccc(F)cc1)N(Cc1ccc2c(c1)OCO2)C(=O)Cn1nnc(-c2cccs2)n1 (stereo not drawn)	n	n	n	n	25µM	n
N#Cc1ccc(OCc2noc(-c3ccsc3)n2)cc1	n	n	n	n	u	n
O=C(NN=C1CCCCC1)c1ccccc1-n1cccc1	x	n	n	x	x	x
CCOC(=O)N1CCC(NC(=O)CCCN2C(=O)CSc3ncccc32)CC1	n	n	n	n	n	n
CCCCCC/C(C)=C1/SC(=S)NC1=O	n	n	n	n	u	n
CC(C)(C)NC(=O)C(c1ccncc1)N(Cc1cccs1)C(=O)Cn1nnc(-c2cccs2)n1 (stereo not drawn)	u	u	n	n	4.5µM	u
COc1cccc(C(=O)/C=C2\Sc3ccccc3N2C)c1	n	n	n	n	u	u
COC(=O)CNC(=O)C1(C)C=CC2(CCCCC2)N1C(C)=O (stereo not drawn)	x	n	n	n	n	n
COc1ccccc1OCCC(=O)OCC(=O)Nc1ccc(S(=O)(=O)N2CCOCC2)cc1	n	n	n	n	u	n
Cc1ccc2nc(SCc3nnc(-c4ccccc4)o3)[nH]c2c1	n	n	n	n	n	n
Cc1cccc(Nc2nc(N)nc(CN3CCN(Cc4ccc5c(c4)OCO5)CC3)n2)c1	u	n	n	n	14.1µM	n
O=C(NNC(=S)Nc1ccc(F)c(Cl)c1)c1ccccc1Br	n	56µM	n	n	13µM	n
COc1ccc(/C=C/C(=O)N/C(=C\c2ccco2)C(=O)NCCc2nc3ccccc3[nH]2)cc1	n	u	n	n	n	n
CN(C)CC#Cc1cncc(C(=O)NNC(=O)Nc2ccc(Cl)cc2)c1	n	n	n	n	25µM	n
N#Cc1cc([N+](=O)[O-])ccc1NCCN1CCOCC1	n	n	n	n	n	n
N#C/C(=C\c1ccc(O)c(O)c1)C(=O)OCCc1cccs1	x	n	n	n	n	22.4µM
COc1cc(OC)c(C#N)c(S(=O)Cc2ccccc2)c1 (stereo not drawn)	n	n	n	n	14µM	n
Cc1cc(C)c(C#N)c(SCS(=O)Cc2ccccc2)n1 (stereo not drawn)	n	n	n	n	8.9µM	n
O=S(=O)(NCC1CCN(c2ccc(S(=O)(=O)N3CCOCC3)cc2)CC1)c1ccccc1	x	n	n	x	x	x
CCOC(=O)c1cc(-c2ccccc2)sc1NC(=O)C(C)N1C(=O)c2ccccc2C1=O (stereo not drawn)	n	n	n	n	n	n
O=C(NCc1ccco1)c1ccc2c(=O)n(-c3ccccc3)c(=S)[nH]c2c1	n	n	n	n	0.224µM	n
O=[N+]([O-])c1ccc(C2=Nn3c(Cn4nnc5ccccc54)nnc3SC2)cc1	n	20µM	n	n	x	n
CS(=O)(=O)N(CC(=O)N1CCc2ccccc2C1)c1ccc(Cl)cc1F	x	n	n	x	x	x
